{
  "source": "PubChem BioAssay (NCATS)",
  "note": "Inconclusive results are not listed. Where a call stands in place of a potency, no number is given. Where a structure was tested more than once in an assay, its records may differ in their call. Activity calls are given as the source filed them. Calls come from the whole dose curve; as a rule, active = well fitted inhibition curve with a large enough effect; inconclusive = small, poorly fitted or top-dose-only effect; inactive = no such curve, though single readings can be large or run the other way. Potency is the fitted concentration of half-maximal effect.",
  "data": [
    {"assay": "qHTS assay for measurement of the activity of small molecule inhibitors on Zika virus induced Caspase-3 activity in human iPSC derived neural progenitor cells (hNPCs) (AID 1224857); note: nearly all actives have a fitted effect of over 65% in size", "conditions": "hNPCs ZIKV-induced caspase-3/7, Caspase-Glo luminescence, 6 h; series mostly up to 45.7 µM; activity change, negative = inhibition: at the top concentration", "summary_of_the_method": "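In medium with heparin 2 ug/ml and cyclopamine 2 uM, hNPCs (350 cells/well) received compound for one hour and then Zika virus at 2 FFU/cell; caspase activity was measured by Caspase-Glo 3/7 luminescence 6 h post-infection.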", "values": [
      {"smiles": "Cc1ccc(S(=O)(=O)NC(=O)NN2CC3CCCC3C2)cc1", "note": "(stereo not given)", "Potency": "inactive"},
      {"smiles": "CN(c1nccc(=O)[nH]1)C1CCN(c2nc3ccccc3n2Cc2ccc(F)cc2)CC1", "Potency": "inactive"},
      {"smiles": "Cc1cc2cc3c(C)cc(=O)oc3c(C)c2o1", "activity change, negative = inhibition": "12.2% (inactive)"},
      {"smiles": "CN(C)CCCC1(c2ccc(F)cc2)OCc2cc(C#N)ccc21", "note": "(stereo not given)", "Potency": "inactive"},
      {"smiles": "COc1c2occc2cc2ccc(=O)oc12", "Potency": "inactive"},
      {"smiles": "Nc1ncn([C@H]2C[C@H](O)[C@@H](CO)O2)c(=O)n1", "Potency": "inactive"},
      {"smiles": "Cc1nc2n(c(=O)c1CCN1CCC(c3noc4cc(F)ccc34)CC1)CCCC2", "Potency": "inactive"},
      {"smiles": "COC(=O)C1=C(C)NC(C)=C(C(=O)OC(C)C)C1c1cccc2nonc12", "note": "(stereo not given)", "Potency": "inactive"},
      {"smiles": "CCCCCCCCOc1ccccc1C(=O)Nc1ccc(C(=O)OCC[N+](C)(CC)CC)cc1", "Potency": "16.6 µM (active) and inactive"},
      {"smiles": "CS(=O)(=O)OCCCCOS(C)(=O)=O", "Potency": "inactive"},
      {"smiles": "Nc1ccc(S(N)(=O)=O)cc1", "Potency": "inactive"},
      {"smiles": "O=C1NC(=O)C(c2ccccc2[N+](=O)[O-])=C1Nc1ccc(O)c(Cl)c1", "Potency": "20.9 µM (active)"},
      {"smiles": "COC(=O)C1=C(C)NC(C)=C(C(=O)OCCCN2CCC(c3ccccc3)(c3ccccc3)CC2)C1c1cccc([N+](=O)[O-])c1", "note": "(stereo not given)", "Potency": "inactive"},
      {"smiles": "OC(CN1CCN(c2cccc(Cl)c2)CC1)C(c1ccccc1)c1ccccc1", "note": "(stereo not given)", "activity change, negative = inhibition": "7.72% (inactive)"},
      {"smiles": "COc1cc2c(N3CCN(C(=O)Nc4ccc(OC(C)C)cc4)CC3)ncnc2cc1OCCCN1CCCCC1", "Potency": "inactive"},
      {"smiles": "CC(=O)NC[C@H]1CN(c2ccc(N3CCOCC3)c(F)c2)C(=O)O1", "Potency": "inactive"}
    ]},
    {"assay": "qHTS assay for measurement of the activity of small molecule inhibitors on Zika virus induced Caspase-3 activity in human astrocytoma cells (AID 1224859)", "conditions": "SNB-19 ZIKV-induced caspase-3/7, luminescence, 6 h; series mostly up to 45.7 µM; activity change, negative = inhibition: at the top concentration", "summary_of_the_method": "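A cell-based luminescent caspase-3/7 assay used SNB-19 cells infected with ZIKV (2 FFU/cell) for 6 h following 1 h compound pretreatment.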", "values": [
      {"smiles": "N=C(N)c1ccc2cc(OC(=O)c3ccc(N=C(N)N)cc3)ccc2c1", "Potency": "inactive"},
      {"smiles": "CNC[C@H](O)c1ccc(O)c(O)c1", "Potency": "inactive"},
      {"smiles": "Nc1nc(OCc2ccccc2)c2[nH]cnc2n1", "activity change, negative = inhibition": "4.97% (inactive)"},
      {"smiles": "O=C(NOCC1CC1)c1ccc(F)c(F)c1Nc1ccc(I)cc1Cl", "Potency": "inactive"},
      {"smiles": "CCC[C@@H]1C[C@@H](C(=O)N[C@@H]([C@H]2O[C@H](SC)[C@H](O)[C@@H](O)[C@H]2O)[C@@H](C)O)N(C)C1", "Potency": "inactive"},
      {"smiles": "CN(C)C(=O)COC(=O)Cc1ccc(OC(=O)c2ccc(N=C(N)N)cc2)cc1", "Potency": "inactive"},
      {"smiles": "CC1(C)NC(=O)N(c2ccc([N+](=O)[O-])c(C(F)(F)F)c2)C1=O", "Potency": "inactive"},
      {"smiles": "Cc1cc(C2CCCCC2)n(O)c(=O)c1", "Potency": "inactive"},
      {"smiles": "CCCCN(CCCC)CCC(O)c1cc2c(Cl)cc(Cl)cc2c2cc(C(F)(F)F)ccc12", "note": "(stereo not given)", "Potency": "inactive"},
      {"smiles": "COc1ccc(C2(C#N)CCC(C(=O)O)CC2)cc1OC1CCCC1", "note": "(stereo not given)", "activity change, negative = inhibition": "39.6% (inactive)"},
      {"smiles": "NC(=NCc1ccccc1)NC(=O)c1nc(Cl)c(N)nc1N", "Potency": "inactive"},
      {"smiles": "Cn1c(NCCN(CCO)CCCc2ccc([N+](=O)[O-])cc2)cc(=O)n(C)c1=O", "Potency": "inactive"},
      {"smiles": "CC(=O)N1CCN(c2ccc(OC[C@H]3CO[C@](Cn4ccnc4)(c4ccc(Cl)cc4Cl)O3)cc2)CC1", "Potency": "inactive"},
      {"smiles": "COc1cc2nc(N3CCN(C(=O)C4CCCO4)CC3)nc(N)c2cc1OC", "note": "(stereo not given)", "Potency": "14.8 µM (active)"},
      {"smiles": "O=c1c(O)c(-c2ccc(O)cc2O)oc2cc(O)cc(O)c12", "Potency": "inactive"},
      {"smiles": "O=C(CCc1ccc(O)cc1)c1c(O)cc(O)cc1O", "Potency": "inactive"},
      {"smiles": "CC(=O)O[C@H]1C(=O)[C@@]2(C)C([C@H](OC(=O)c3ccccc3)[C@]3(O)C[C@H](OC(=O)[C@H](O)[C@@H](NC(=O)c4ccccc4)c4ccccc4)C(C)=C1C3(C)C)[C@]1(OC(C)=O)CO[C@@H]1C[C@@H]2O", "note": "(stereo not given in full)", "Potency": "inactive"},
      {"smiles": "Cc1ccc(Nc2nccc(N(C)c3ccc4c(C)n(C)nc4c3)n2)cc1S(N)(=O)=O", "Potency": "inactive"},
      {"smiles": "NCCCCNCCCN", "Potency": "inactive"},
      {"smiles": "CCCc1cc(=O)[nH]c(=S)[nH]1", "Potency": "inactive"},
      {"smiles": "Cc1cccc(CN2CCN(C(c3ccccc3)c3ccc(Cl)cc3)CC2)c1", "note": "(stereo not given)", "Potency": "inactive"},
      {"smiles": "N[C@@H](Cc1cc(I)c(Oc2cc(I)c(O)c(I)c2)c(I)c1)C(=O)O", "Potency": "inactive"},
      {"smiles": "COC(=O)N[C@H](C(=O)N[C@@H](Cc1ccccc1)[C@@H](O)CN(Cc1ccc(-c2ccccn2)cc1)NC(=O)[C@@H](NC(=O)OC)C(C)(C)C)C(C)(C)C", "Potency": "inactive"},
      {"smiles": "Cc1ccc(S(=O)(=O)NC(=O)NN2CC3CCCC3C2)cc1", "note": "(stereo not given)", "Potency": "inactive"},
      {"smiles": "CN(c1nccc(=O)[nH]1)C1CCN(c2nc3ccccc3n2Cc2ccc(F)cc2)CC1", "Potency": "inactive"},
      {"smiles": "Cc1cc2cc3c(C)cc(=O)oc3c(C)c2o1", "Potency": "inactive"},
      {"smiles": "CN(C)CCCC1(c2ccc(F)cc2)OCc2cc(C#N)ccc21", "note": "(stereo not given)", "Potency": "inactive"},
      {"smiles": "COc1c2occc2cc2ccc(=O)oc12", "Potency": "inactive"},
      {"smiles": "Nc1ncn([C@H]2C[C@H](O)[C@@H](CO)O2)c(=O)n1", "Potency": "inactive"}
    ]}
  ]
}
